Source: ChEMBL document CHEMBL3433997, “St. Jude Leishmania screening dataset” (2016)
Values joined by “and” are separate entries in the source; they are usually repeats but may differ in a detail not shown here. Equal values may be shown once.

Legend:
Type in all cases: functional
[1] = target: Solute carrier family 2, facilitated glucose transporter member 1 (Homo sapiens) (UniProt P11166); assay: ST_JUDE_LEISH: Cytotoxicity at 2uM final concentration against transgenic Leishmania Mexicana promastigotes LmGLUT1 that are glucose transport deficient and complemented with the human glucose transporter GLUT1. Activity is measured by DNA content using SYBR green in vitro
Sequence of Solute carrier family 2, facilitated glucose transporter member 1 (Homo sapiens) (P11166 whole entry): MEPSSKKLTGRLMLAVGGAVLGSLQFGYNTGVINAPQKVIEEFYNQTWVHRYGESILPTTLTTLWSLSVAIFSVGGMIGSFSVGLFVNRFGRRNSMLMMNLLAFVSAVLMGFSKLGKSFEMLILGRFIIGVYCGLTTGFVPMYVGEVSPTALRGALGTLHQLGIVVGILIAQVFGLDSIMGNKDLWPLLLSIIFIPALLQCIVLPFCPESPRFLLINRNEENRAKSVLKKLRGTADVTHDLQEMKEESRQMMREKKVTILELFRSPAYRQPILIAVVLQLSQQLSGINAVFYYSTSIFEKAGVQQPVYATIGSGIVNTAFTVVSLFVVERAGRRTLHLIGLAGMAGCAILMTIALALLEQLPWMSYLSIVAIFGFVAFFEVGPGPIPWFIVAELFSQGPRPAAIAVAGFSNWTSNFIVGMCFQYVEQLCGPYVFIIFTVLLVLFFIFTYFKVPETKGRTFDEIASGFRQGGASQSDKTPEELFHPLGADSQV

[2] = target: Hexose transporter 1 (Plasmodium falciparum) (UniProt O97467); assay: ST_JUDE_LEISH: Cytotoxicity at 2uM final concentration against transgenic Leishmania Mexicana promastigotes LmPfHT that are glucose transport deficient and complemented with the Plasmodium falciparum hexose transporter. Activity is measured by DNA content using SYBR green in vitro
[3] = target: Glucose transporter (Leishmania mexicana) (UniProt O61059); assay: ST_JUDE_LEISH: Cytotoxicity at 2uM final concentration against transgenic Leishmania Mexicana promastigotes LmGT2 that are glucose transport deficient and complemented with the L. Mexicana glucose transporter 2. Activity is measured by DNA content using SYBR green in vitro

Structure (SMILES)	inhibition [1]	inhibition [2]	inhibition [3]
COc1ccc(CN(C2CC2)C(C)C(=O)c2[nH]c(C)c(C(C)=O)c2C)cc1 (stereo not drawn)	-1.09%	1.96%	-1.15%
CN(C)c1cccc(CN2CC=C(c3c[nH]c4ccc(Cl)cc34)CC2)c1	8.22%	6.95%	4.91%
CCCCCCC(CC)c1cc(O)c2c(c1)OC(C)(C)c1ccncc1-2 (stereo not drawn)	3.06%	2.42%	-0.4%
Oc1ccccc1CNCC(O)c1cccc(C(F)(F)F)c1 (stereo not drawn)	-0.54%	-1.26%	-1.55%
CO/C(=C\C=C\c1cc2cc(Cl)c(Cl)cc2[nH]1)C(=O)N[C@H]1CN2CCC1CC2	0.86%	-0.23%	-0.34%
O=C(/C=C/c1cccs1)NC1CCC(CN2CCC(c3c[nH]c4ccccc34)CC2)CC1 (stereo not drawn)	4.14%	5.22%	2.51%
CC1(C)N=C(N)N=C(N)N1c1ccc([N+](=O)[O-])cc1	9.35%	8.47%	7.22%
O=C(Nc1cc(C(F)(F)F)cc(C(F)(F)F)c1)NC1CCC(CN2CCC(c3c[nH]c4ccccc34)CC2)CC1 (stereo not drawn)	-2.79% and 4.32%	-1.6% and 4.26%	-0.26% and 2.03%
Cc1[nH]c2ccccc2c1C1=CCN(CCN2CCOc3c(Br)cccc3C2=O)CC1	1.66%	1.57%	1.55%
CC(C)CNCc1cccc(-c2ccc(CN(C(=O)NC3CCCCC3)C3CCN(Cc4ccccc4)CC3)cc2)c1	4.72%	5.99%	5.84%
O=C(/C=C/c1ccccc1O)NC1CCC(CN2CCC(c3c[nH]c4ccccc34)CC2)CC1 (stereo not drawn)	-0.75% and -1.89%	0.85% and 0.08%	-1.86% and -3.26%
CNCCCN(C)C(=O)Oc1c(Br)c(C)nc(C)c1-c1ccc(Oc2ccc(OC(F)(F)F)cc2)cc1	-0.18%	-3.25%	-1.27%
CN1C2CCC1c1cc(NC(=O)c3cc(-c4ccc(Cl)cc4)cs3)ccc12 (stereo not drawn)	8.89%	9.62%	8.52%
CC(=O)N(Cc1cccc(-c2cccc(CNCc3ccc4c(c3)OCO4)c2)c1)C1CCN(Cc2ccccc2)CC1	6.88%	7.09%	7.83%
C=C[C@H]1CN2CC[C@H]1C[C@H]2[C@H](O)c1cc(/C=C/c2ccc(F)cc2)nc2ccc(OC)cc12	2.95%	0.72%	2.4%
CNCCc1c(O)ccc2ccccc12	2.95%	3.27%	3.59%
Cc1[nH]c2cc(F)ccc2c1C1=CCN(CCCCC2(C)C(=O)Nc3c(F)cccc32)CC1 (stereo not drawn)	3.71%	5.17%	4.44%
CCN(CC)CCN1C(=O)C(O)(c2ccccc2Cl)c2c1cc(C(N)=O)cc2C(F)(F)F (stereo not drawn)	3.25%	2.29%	2.69%
CN(c1cc(NC(=O)c2ccc(F)cc2)ccn1)C1CCN(Cc2ccc(C#N)cc2)CC1	2.42%	2.29%	4.46%
N=C(N)NC(=O)Nc1ccc([N+](=O)[O-])c(Cl)c1	0.15%	1.53%	0.59%
COC(=O)c1ccc(CC(C)NCC(O)c2cccc(C(F)(F)F)c2)cc1C (stereo not drawn)	0.54%	1.8%	0.87%
CC1=CC(=O)[C@@H](O)[C@]2(C)[C@H]3[C@@]4(O)OC[C@@]35[C@@H](C[C@@H]12)OC(=O)C[C@H]5[C@@H](C)[C@H]4O	7.27%	2.51%	0.79%
CC(C)CNCc1ccc(-c2ccc(CN(C(=O)NC3CCCCC3)C3CCN(Cc4ccccc4)CC3)cc2)cc1	7.16%	3.25%	6.77%
O=C(/C=C/c1ccc(Cl)c(Cl)c1)NC1CCC(CN2CCC(c3c[nH]c4ccccc34)CC2)CC1 (stereo not drawn)	2.35%	1.2%	1.83%

Structure (SMILES)	inhibition [1]	inhibition [2]	inhibition [3]
CCCCCCCN1C2CCC1CC(CCOc1ccnc3ccc(OC)cc13)C2 (stereo not drawn)	11.4%	8.68%	11%
O=C(NC1CCC(CN2CCC(c3c[nH]c4ccccc34)CC2)CC1)c1cc2cccc([N+](=O)[O-])c2[nH]1 (stereo not drawn)	-2.16%	2.66%	-0.94%
CN(c1cc(NC(=O)c2cccs2)ccn1)C1CCN(Cc2cccc(C#N)c2)CC1	8.2%	9.92%	8.95%
CCC1CN2CCc3cc(OC)c(OC)cc3C2CC1CC1NCCc2cc(OC)c(OC)cc21 (stereo not drawn)	96.6%	96%	93.1%
CCCCCc1cc(O)c2c(c1)OC(C)(C)CC2C1=CCN(Cc2cccnc2)CC1 (stereo not drawn)	-0.46%	1.05%	0.25%
N[C@@H](CCN1CCC(c2cccc(O)c2)CC1)Cc1ccc(F)c(F)c1	3.74%	2.04%	0.73%
O=C(/C=C/c1ccc(Cl)cc1)NC1CCC(CN2CCC(c3c[nH]c4ccccc34)CC2)CC1 (stereo not drawn)	0.07% and -1.03%	0.24% and -2.23%	-1.22% and 2.14%
O=C(NC1CCC(CN2CCC(c3c[nH]c4ccccc34)CC2)CC1)c1cc(-c2ccccc2Cl)n(-c2cccc(Cl)c2)n1 (stereo not drawn)	3.93%	2.86%	1.71%
O=C1c2ccccc2CCC1CCN1CC=C(c2c[nH]c3ccccc23)CC1 (stereo not drawn)	2.89%	3.52%	3.16%
OC(CNC1CCCCC1)c1ccc(Cl)c(Cl)c1 (stereo not drawn)	-1.03%	-0.96%	-0.95%
Cc1[nH]c2ccc(O)cc2c1C1CCN(CC2CCC(NC(=O)/C=C/c3ccc(Cl)c(Cl)c3)CC2)CC1 (stereo not drawn)	0.37%	0.95%	0.57%
COc1cc(CN2CCN(c3ccnc(N(C)C4CCN(C)CC4)n3)CC2)cc(Cl)c1O	5.87%	7.29%	6.73%
CC1(CCCCN2CC=C(c3c[nH]c4ccccc34)CC2)C(=O)Nc2ccccc21 (stereo not drawn)	0.6%	-0.08%	2.1%
C/C=C1/CN2CC[C@H]1C[C@H]2[C@H](O)c1ccnc2ccc(OC)cc12	-0.87%	-2.22%	2.08%
Cc1cc2cc(CNCCc3ccccc3Br)ccc2nc1N	9.09%	1.37%	5.36%
COc1ccc2[nH]cc(C3CCN(Cc4ccc(NC(=O)c5ccc(-c6ccccc6)cc5)cc4)CC3)c2c1	3.87%	2.27%	3.28%
O=C(/C=C/c1ccc(Cl)c(Cl)c1)NC1CCC(CN2CCC(c3c[nH]c4cc(C(F)(F)F)ccc34)CC2)CC1 (stereo not drawn)	6.9% and 1.89%	4.9% and -0.14%	12.7% and 2.07%
CCC1(C)CC(CCNCc2ccccc2O)(c2ccc(C)cc2)CCO1 (stereo not drawn)	-0.22%	-2.9%	-0.15%
N#Cc1c(F)cc(N2CCC(NCC[C@H](N)Cc3ccc(F)c(F)c3)CC2)cc1F	2.18%	3.63%	2.33%
COc1cc2nc(N(C)C3CCN(Cc4ccccc4)CC3)nc(N)c2cc1OC	69.8%	46.7%	25%
C[C@H](Cc1ccc(OCCCCCCOc2ccccc2)cc1)NC[C@H](O)c1cccc(Cl)c1	-0.31%	-0.04%	-0.25%
Cc1c(C(=O)NC2CCC(CN3CCC(c4c[nH]c5ccccc45)CC3)CC2)cnn1-c1c(Cl)cc(Cl)cc1Cl (stereo not drawn)	1.64%	1.93%	-1.52%
COCCNCc1ccc(-c2cccc(CN(C(=O)CCC3CCCC3)C3CCN(Cc4ccccc4)CC3)c2)cc1	-4.16%	1.28%	-1.05%
COc1cccc(C2(NC[C@@H](O)[C@H](Cc3ccccc3)NC(=O)c3ccccc3)CCCCC2)c1	0.07%	-1.37%	-4.56%

Structure (SMILES)	inhibition [1]	inhibition [2]	inhibition [3]
COC(=O)c1sccc1NC(=S)NC1CCC(CN2CCC(c3c[nH]c4ccccc34)CC2)CC1 (stereo not drawn)	4.17% and 2.22%	3.81% and 3.47%	0.42% and 1.38%
O=C(/C=C/c1cc(F)c(F)cc1F)N1CCC(CN2CCC(c3c[nH]c4ccccc34)CC2)CC1	0.47%	1.36%	0.46%
COc1ccc(OC)c(CNCC(O)c2cc(C(F)(F)F)cc(C(F)(F)F)c2)c1 (stereo not drawn)	5.31%	6.21%	3.49%
CCCCCCCc1cc(O)c2c(c1)OC(C)(C)c1ccncc1-2	1.49%	2.54%	1.72%
COC(=O)/C=C/c1ccc(CC(C)NCC(O)c2cccc(C(F)(F)F)c2)cc1 (stereo not drawn)	0.9% and -0.04%	-2.11% and 0.7%	-1.59% and -0.73%
CCCc1c(C(=O)NC2CCC(CN3CCC(c4c[nH]c5ccccc45)CC3)CC2)cnn1-c1ccc(Cl)cc1 (stereo not drawn)	-0.47%	-1.46%	-1.49%
CCCCCc1cc(O)c2c3c(c(=O)oc2c1)CN(C)CC3	2.93%	2.18%	1.87%
COc1ccc(C(=O)C2CC2CN2CC=C(c3c[nH]c4cccc(Br)c34)CC2)cc1 (stereo not drawn)	4.26%	2.54%	2.11%
S=C(Nc1ccccc1Cl)NC1CCC(CN2CCC(c3c[nH]c4ccccc34)CC2)CC1 (stereo not drawn)	5.7%	8.06%	3.34%
CN1CCC(COC(=O)C(O)(c2ccccc2)c2ccccc2)C1 (stereo not drawn)	2.1%	-0.69%	-0.38%
CN(C)c1cccc(NC(=O)NC2N=C(c3ccccc3)c3ccccc3N(CC(=O)N(C)c3ccccc3)C2=O)c1 (stereo not drawn)	6.38%	4.22%	2.42%
CCOC(=O)c1c(C)n(C2CCCCC2)c2cc(Br)c(O)cc12	-0.53%	-0.38%	-0.74%
COC(=O)c1ccc(CC(C)NCC(O)c2ccc(F)c(Cl)c2)cc1 (stereo not drawn)	0.56%	0.78%	2.31%
CN(c1cc(NC(=O)c2ccccc2)ccn1)C1CCN(Cc2cccc(F)c2)CC1	1.23%	4.2%	2.33%
COC(=O)c1ccc(CC(C)NCC(O)c2cccc(OC(F)(F)F)c2)cc1 (stereo not drawn)	0.35%	1.5%	1.7%
COc1cccc(/C=C/C(=O)NC2CCC(CN3CCC(c4c[nH]c5ccccc45)CC3)CC2)c1 (stereo not drawn)	2.16% and -1.74%	-0.63% and -2.74%	3.07% and -2.7%
Oc1ccc2[nH]cc(C3=CCN(CCc4ccccc4)CC3)c2c1	15.8%	18.1%	13.4%
c1ccc(C(OCCC2CCN(Cc3cccnc3)CC2)c2ccccc2)cc1	0.62%	0.06%	0.26%
NCc1ccc(-c2ccccc2CN(C(=O)Nc2ccccc2)C2CCN(Cc3ccccc3)CC2)cc1	2.32%	1.83%	-3.48%
O=C(/C=C/c1ccc(Cl)c(Cl)c1)NCC1CCC(CN2CCC(c3c[nH]c4ccccc34)CC2)CC1 (stereo not drawn)	2.37%	-3.01%	1.76%
CCN(CC)CCOC(=O)C(OC)(c1ccccc1)c1ccccc1	0.95%	3%	1.83%
Cc1[nH]c2ccc(NS(C)(=O)=O)cc2c1C1CCN(CC2CCN(C(=O)/C=C/c3ccc(Cl)c(Cl)c3)CC2)CC1	-0.42%	1.08%	-0.21%
Cc1c(C)c2c(c(C)c1O)CC[C@](C)(C(=O)N1CCC(CN3CCC(c4c[nH]c5ccccc45)CC3)CC1)O2	3.34%	4.94%	0.9%
